Consider seven compounds from PubChem BioAssay (Tox21).

Assay [1] in a line: Nuclear factor erythroid 2-related factor 2/antioxidant responsive element (Nrf2/ARE) small molecule agonists: qHTS cell viability counter screen in human keratinocytes (AID 1919968; active = well fitted curve in the direction sought with a large enough effect in the repeat runs; an effect the other way counts as inactive or inconclusive; note: nearly all actives have a fitted effect of over 55% in size; note: potency is the fitted concentration of half-maximal effect). The method, boiled down: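 Stably transfected HaCaT (KeratinoSens), 1,500/well. Test agents in DMSO were applied for 23 h, 37 C/5% CO2. CellTiter-Fluor was incubated 1 h before the fluorescence read.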

Assay [2] in a line: Nuclear factor erythroid 2-related factor 2/antioxidant responsive element (Nrf2/ARE) small molecule agonists: luciferase reporter gene qHTS assay in human keratinocytes (AID 1919969). Note: nearly all actives have a fitted effect of over 35% in size. Note: potency is the fitted concentration of half-maximal effect. In general terms: In a reporter assay the amount or activity of a reporter protein is the signal.
Assay [3] deals with Gonadotropin-releasing hormone receptor (Homo sapiens) (UniProt P30968). In words: Human gonadotropin-releasing hormone receptor (GnRHR) small molecule agonists, calcium flux assay in GnRHR-HEK293 cells (AID 1920063). Note: nearly all actives have a fitted effect of over 35% in size. Note: potency is the fitted concentration of half-maximal effect. The method, boiled down: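 Stable human GnRHR HEK293 line. 18 h plating, then calcium dye for 1 h at 37 C. Agonist-mode compound addition from DMSO stocks; fluorescence monitored 3 min.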
Sequence of Gonadotropin-releasing hormone receptor (Homo sapiens) (P30968 whole entry, looked up): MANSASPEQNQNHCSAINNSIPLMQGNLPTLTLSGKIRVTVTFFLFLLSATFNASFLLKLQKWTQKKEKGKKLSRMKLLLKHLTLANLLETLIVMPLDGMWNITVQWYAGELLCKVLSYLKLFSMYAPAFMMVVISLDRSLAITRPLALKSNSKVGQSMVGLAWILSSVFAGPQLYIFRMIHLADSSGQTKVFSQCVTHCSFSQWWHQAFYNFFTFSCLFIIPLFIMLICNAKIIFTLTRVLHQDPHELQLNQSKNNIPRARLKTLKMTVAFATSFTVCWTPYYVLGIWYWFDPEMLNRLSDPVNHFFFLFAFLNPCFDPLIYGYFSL
For orientation: Calcium assays in cells follow changes in intracellular calcium, usually with a dye or a luminescent sensor.

Assay [4] deals with KiSS-1 receptor (Homo sapiens) (UniProt Q969F8). In words: Human kisspeptin (KISS1R) small molecule agonists, calcium flux assay in KISS1R-HEK293 cells (AID 1920064; active = well fitted curve in the direction sought with a large enough effect in the repeat runs; an effect the other way counts as inactive or inconclusive). A digest of the protocol:
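After overnight (18 h) culture at 37 C/5% CO2, human KISS1R-HEK293 cells received calcium dye for 1 h, then test compound; emission at 540 nm (excitation 480 nm) was tracked for 3 min.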

The nature of assay [5]: G protein-coupled receptor (GPCR) small molecule agonists, calcium flux assay: HEK293 wild type cell line counter screen (AID 1920065). The method, boiled down: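 Following 18 h incubation at 37 C/5% CO2, plates got calcium dye for 1 h; compounds, ATP or DMSO were then pinned in and fluorescence followed kinetically (480/540 nm).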
Assay [6] can be described thus: p53 small molecule agonists, cell-based qHTS assay with human liver microsomes (AID 1963577).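 Note: p53 response element beta-lactamase reporter cells with liver microsomes plus NADPH.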 A digest of the protocol:
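With metabolic activation: human liver microsomes (0.5 mg/mL final) plus NADPH (0.5 mg/mL final) added alongside compounds to p53RE-bla cells; 16 h 37 C exposure; beta-lactamase read by LiveBLAzer fluorescence.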
(In general: In qHTS, concentration-response curves come from the screen itself.)

Assay [7] in a line: p53 small molecule agonists, cell-based qHTS assay with rat liver microsomes (AID 1963578). The method, boiled down:
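Metabolic activation by rat liver microsomes and NADPH, each 0.5 mg/mL final, added right after compounds to p53RE-bla reporter cells (4,000/well, plated 5 h earlier). 16 h at 37 C, then LiveBLAzer substrate for 2 h at room temperature in the dark; fluorescence read-out.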

The nature of assay [8]: p53 small molecule agonists, cell-based qHTS assay with human liver microsomes: qHTS cell viability counter screen (AID 1963579). Note: nearly all actives have a fitted effect of over 45% in size. Note: potency is the fitted concentration of half-maximal effect. The method, boiled down: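 Metabolic activation used human liver microsomes and NADPH, both 0.5 mg/mL final, over 16 hours at 37 C on p53RE-bla cells (4,000/well). Cytotoxicity measured by CellTiter-Glo luminescence, 30 min at room temperature.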

The nature of assay [9]: p53 small molecule agonists, cell-based qHTS assay: qHTS cell viability counter screen (AID 1963581). Note: nearly all actives have a fitted effect of over 45% in size. Note: potency is the fitted concentration of half-maximal effect. A digest of the protocol:
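qHTS counter screen: 16 h compound exposure at 37 C of p53RE-bla HCT-116 cells (4,000 per well, seeded 5 h prior), cell viability by ATP luminescence.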

Assay [10] deals with 5-hydroxytryptamine receptor 2A (Homo sapiens) (UniProt P28223). Briefly: 5-hydroxytryptamine receptor 2A (HTR2A) small molecule antagonists, cell-based qHTS assay (AID 1963586). Note: nearly all actives have a fitted effect of over 45% in size. A digest of the protocol:
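CHO cells stably expressing human HTR2A were plated for 18 h at 37 C, then loaded with calcium dye for 1 h. Compounds were preincubated 5 min at room temperature before DOI (4 nM solution) was added. Kinetic fluorescence was read for 3 min.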

Assay [11] has as its target Muscarinic acetylcholine receptor M1 (Homo sapiens) (UniProt P11229). In words: Cholinergic receptor muscarinic 1 (CHRM1) small molecule agonists, cell-based qHTS assay (AID 1963589). Note: nearly all actives have a fitted effect of over 35% in size. The method, boiled down:
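Kinetic fluorescence (1 s intervals) of calcium-sensitive dye in human M1 CHO cells after compound addition; cells pre-incubated 18 h at 37 C/5% CO2 and dye-loaded 1 h.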

Assay [12] is described as follows: cAMP Responsive Elements (CRE) small molecule agonists, cell-based qHTS assay (AID 1963590). A digest of the protocol:
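Test agents in DMSO were incubated 3 h at 37 C/5% CO2 with CRE-bla HEK 293T cells seeded 18 h earlier; LiveBLAzer B/G FRET substrate was added and read after 2 h at room temperature.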

Assay [13] is described as follows: cAMP Responsive Elements (CRE) small molecule antagonists, cell-based qHTS assay (AID 1963591; active = well fitted inhibition curve with a large enough effect in the signal ratio in the repeat runs, not every such curve was filed as active; the % refers to the signal ratio). The method, boiled down: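 Reporter line CRE-bla HEK 293T in dialyzed-FBS DMEM; cells preincubated 18 h, treated 3 h with compound plus NKH477 (0.25 uM final); LiveBLAzer FRET, 2 h RT.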
For assay [14], the target named is Beta-2 adrenergic receptor (Homo sapiens) (UniProt P07550). In words: Adrenergic beta2 receptor (ADRB2) small molecule antagonists, cell-based qHTS assay (AID 1963592). Note: series mostly up to about 92 µM; nearly all actives have a fitted effect of over 50% in size. The method, boiled down: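 Assay format: CHO-ADRB2 cells, 18-20hr seeding at 37C/5% CO2, then compound plus 1nM isoproterenol agonist mix for 0.5hr RT. Homogeneous time-resolved fluorescence cAMP detection after 1hr, expressed as 665/615 nm ratio.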
Sequence of Beta-2 adrenergic receptor (Homo sapiens) (P07550 whole entry, looked up): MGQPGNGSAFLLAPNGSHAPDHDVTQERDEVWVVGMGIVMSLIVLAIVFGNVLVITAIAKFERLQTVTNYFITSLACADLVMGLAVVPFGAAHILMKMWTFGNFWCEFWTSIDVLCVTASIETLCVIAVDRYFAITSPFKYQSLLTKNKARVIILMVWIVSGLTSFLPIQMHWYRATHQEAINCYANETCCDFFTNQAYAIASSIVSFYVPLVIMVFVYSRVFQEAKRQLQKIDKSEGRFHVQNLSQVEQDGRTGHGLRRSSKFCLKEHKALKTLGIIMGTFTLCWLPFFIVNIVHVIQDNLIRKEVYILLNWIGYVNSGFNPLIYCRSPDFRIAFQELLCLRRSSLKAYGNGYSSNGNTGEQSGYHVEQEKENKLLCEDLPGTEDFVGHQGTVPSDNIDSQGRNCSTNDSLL

In assay [15] the target is D(2) dopamine receptor (Homo sapiens) (UniProt P14416). Briefly: Dopamine D2 receptor (DRD2) small molecule agonists, cell-based qHTS assay (AID 1963594). Note: nearly all actives have a fitted effect of over 35% in size. The method, boiled down: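 cAMP accumulation in DRD2-HEK293 cells measured by HTRF after 1 h detection; compounds added 10 min before NKH477 (200nM […]) forskolin-analogue stimulation, 30 min at room temperature, with Ro20-1724 present at 0.1 mM final.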
Sequence of D(2) dopamine receptor (Homo sapiens) (P14416 whole entry, looked up): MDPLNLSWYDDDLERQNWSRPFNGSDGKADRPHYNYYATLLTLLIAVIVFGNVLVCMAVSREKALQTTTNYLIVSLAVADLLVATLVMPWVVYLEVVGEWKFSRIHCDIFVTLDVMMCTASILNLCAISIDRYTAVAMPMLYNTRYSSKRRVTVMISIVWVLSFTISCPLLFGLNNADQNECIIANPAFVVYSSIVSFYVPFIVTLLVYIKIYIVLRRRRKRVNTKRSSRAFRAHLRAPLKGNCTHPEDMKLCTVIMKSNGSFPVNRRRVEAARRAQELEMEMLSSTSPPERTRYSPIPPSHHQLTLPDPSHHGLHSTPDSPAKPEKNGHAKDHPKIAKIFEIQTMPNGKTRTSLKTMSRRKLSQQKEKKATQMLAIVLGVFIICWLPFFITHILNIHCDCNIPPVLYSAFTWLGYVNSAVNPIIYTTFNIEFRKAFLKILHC

Assay [16] has the same target. Briefly: Dopamine D2 receptor (DRD2) small molecule antagonists, cell-based qHTS assay (AID 1963595; active = well fitted inhibition curve with a large enough effect in the signal ratio in the repeat runs, with a control signal flat; the % refers to the signal ratio). A digest of the protocol: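 Readout: HTRF cAMP, cAMP-d2 competing with cellular cAMP for anti-cAMP cryptate, read after 1 h. Cells: DRD2-HEK293. Conditions: 0.1 mM Ro20-1724, 12 nM quinpirole, 200 nM NKH477, 30 min RT.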
Assay [17] is described as follows: p53 small molecule agonists, cell-based qHTS assay with rat liver microsomes: qHTS cell viability counter screen (AID 1963580). Note: nearly all actives have a fitted effect of over 45% in size. A digest of the protocol: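 Cytotoxicity counter screen: intracellular ATP read by CellTiter-Glo luminescence in the p53 reporter wells. HCT-116 p53RE-bla cells were treated for 16 h at 37 C alongside rat liver microsomes and NADPH, each 0.5 mg/mL final.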

Assay [18] in a line: p53 small molecule agonists, cell-based qHTS assay (AID 1963582; active = well fitted activation curve with a large enough effect in the signal ratio in the repeat runs, not every such curve was filed as active; the % refers to the signal ratio). A digest of the protocol: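 Measured: fluorescence from cleaved LiveBLAzer substrate. System: p53RE-bla cells, 16 h compound treatment at 37 C, 2 h substrate step at room temperature.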
For assay [19], the target named is 5-hydroxytryptamine receptor 2A (Homo sapiens) (UniProt P28223). Briefly: 5-hydroxytryptamine receptor 2A (HTR2A) small molecule agonists, cell-based qHTS assay (AID 1963587). Note: nearly all actives have a fitted effect of over 30% in size. A digest of the protocol: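 Kinetic calcium-flux fluorescence (2 min, 1 sec intervals) after compound addition in agonist mode. HTR2A-CHO cells were cultured 18 h, then dye-loaded 1 h at 37 C.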
Sequence of 5-hydroxytryptamine receptor 2A (Homo sapiens) (P28223 whole entry, looked up): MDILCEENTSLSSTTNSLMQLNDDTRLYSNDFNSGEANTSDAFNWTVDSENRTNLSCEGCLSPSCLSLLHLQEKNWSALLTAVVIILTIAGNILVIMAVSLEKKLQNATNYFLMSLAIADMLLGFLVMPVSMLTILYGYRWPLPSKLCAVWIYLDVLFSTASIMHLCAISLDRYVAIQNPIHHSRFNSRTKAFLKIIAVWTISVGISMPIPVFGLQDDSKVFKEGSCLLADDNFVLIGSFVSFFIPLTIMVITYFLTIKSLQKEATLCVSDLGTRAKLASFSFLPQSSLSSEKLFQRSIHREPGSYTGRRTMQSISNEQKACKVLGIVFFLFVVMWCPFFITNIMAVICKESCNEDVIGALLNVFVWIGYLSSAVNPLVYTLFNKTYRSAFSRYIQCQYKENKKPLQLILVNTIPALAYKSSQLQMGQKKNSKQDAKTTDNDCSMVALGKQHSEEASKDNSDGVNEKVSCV

The target in assay [20] is Muscarinic acetylcholine receptor M1 (Homo sapiens) (UniProt P11229). Briefly: Cholinergic receptor muscarinic 1 (CHRM1) small molecule antagonists, cell-based qHTS assay (AID 1963588). Note: nearly all actives have a fitted effect of over 40% in size. Note: potency is the fitted concentration of half-maximal effect. The method, boiled down: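 Compounds were tested at 15 concentrations in three independent runs. Dye-loaded CHRM1-CHO cells were exposed 5 min at room temperature before stimulation by acetylcholine added at 50nM. Intracellular calcium was read kinetically on FDSS for 3 min.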
Sequence of Muscarinic acetylcholine receptor M1 (Homo sapiens) (P11229 whole entry, looked up): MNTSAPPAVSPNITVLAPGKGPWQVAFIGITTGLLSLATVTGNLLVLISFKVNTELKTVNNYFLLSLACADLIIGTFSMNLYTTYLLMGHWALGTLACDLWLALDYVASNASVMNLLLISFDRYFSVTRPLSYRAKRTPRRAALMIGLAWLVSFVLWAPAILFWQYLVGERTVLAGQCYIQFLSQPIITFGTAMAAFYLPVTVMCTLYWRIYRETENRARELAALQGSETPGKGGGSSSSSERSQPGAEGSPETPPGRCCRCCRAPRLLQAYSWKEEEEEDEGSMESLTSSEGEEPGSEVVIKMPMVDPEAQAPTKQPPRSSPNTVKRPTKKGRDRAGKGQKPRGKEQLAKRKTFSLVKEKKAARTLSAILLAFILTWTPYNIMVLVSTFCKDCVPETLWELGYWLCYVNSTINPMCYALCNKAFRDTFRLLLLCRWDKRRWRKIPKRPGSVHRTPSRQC

A number with no mark means an inactive call. Results filed as inconclusive are left out. Activity calls are given as the source filed them. Unless noted, calls come from the whole dose curve.

Sequence of KiSS-1 receptor (Homo sapiens) (Q969F8 whole entry, looked up): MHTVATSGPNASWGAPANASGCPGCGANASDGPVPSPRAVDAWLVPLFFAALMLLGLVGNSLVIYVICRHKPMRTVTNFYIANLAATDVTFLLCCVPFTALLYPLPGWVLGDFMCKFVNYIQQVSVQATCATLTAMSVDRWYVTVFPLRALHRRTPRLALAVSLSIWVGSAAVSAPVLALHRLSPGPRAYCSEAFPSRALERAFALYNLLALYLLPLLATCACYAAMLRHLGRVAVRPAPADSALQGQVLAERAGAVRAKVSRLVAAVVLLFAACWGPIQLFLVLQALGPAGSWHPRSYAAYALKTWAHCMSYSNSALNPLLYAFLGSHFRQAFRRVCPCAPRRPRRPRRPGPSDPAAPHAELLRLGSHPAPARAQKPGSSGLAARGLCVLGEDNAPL

Turning to `CCCCCCCCCCCC(=O)Cl`, the Potency result in assay [1], in [2], in [3], in [6], in [7] and in assay [8] was “inactive” each time. Also, the Potency entry in [9], in assay [10], in assay [11], in assay [12], in assay [13] and in assay [14] was “inactive” each time. Besides, the Potency entry in assay [15] and in assay [16] was “inactive” throughout. Also, the outcome in assay [4] and in [5] was inactive.
As for `OCc1ccccn1`, the Potency result in assay [1], in [2], in assay [3], in [6], in assay [7] and in [17] was “inactive” each time. The Potency result in [9], in assay [18], in [10], in assay [19], in [20] and in assay [11] was “inactive” in each case. Further, the Potency entry in [12], in [13], in [14], in [15] and in assay [16] was “inactive” in each case. The outcome in assay [4] and in assay [5] was inactive.
Consider `Cc1c(N)cccc1Cl`, for which the Potency entry in assay [1], in assay [2], in assay [3], in [6], in assay [7] and in [17] was “inactive” throughout. Moreover, the Potency result in [9], in assay [18], in assay [10], in assay [19], in [20] and in assay [11] was “inactive” in each case. Besides, the Potency result in assay [12], in [13], in assay [14], in [15] and in assay [16] was “inactive” each time. For the same compound, the outcome in assay [4] and in [5] was inactive.
As to `O=CNNC=O`, the Potency entry in assay [1], in assay [2], in [3], in assay [6], in assay [7] and in assay [17] was “inactive” each time. For the same compound, the Potency result in assay [9], in [18], in [10], in [19], in assay [20] and in [11] was “inactive” throughout. Also, the Potency result in assay [12], in assay [13], in assay [14], in [15] and in assay [16] was “inactive” throughout. For the same compound, the outcome in [4] and in assay [5] was inactive.
For the compound `CCCCCCCCCCCCCC[n+]1ccccc1`, the Potency is 27.3 µM (active) in assay [1], 34.7 µM (active) in assay [3] and 32.4 µM (active) in assay [8]. Further, the Potency entry in [2], in assay [6], in [7], in assay [14], in assay [15] and in assay [16] was “inactive” each time. Further, the result in [4] and in assay [5] was inactive.
As for `CCCCCCCCCCCC(=O)NCCCN(C)C`, the Potency was 27.3 µM (active) in assay [1]; 30.9 µM (active) in assay [3]; 45.8 µM (active) in assay [8]; 32.4 µM (active) in assay [9]; 8.4 µM (active) in [20]. Further, the Potency result in [2], in assay [6], in assay [7], in assay [19], in assay [11] and in [14] was “inactive” each time. Besides, the Potency entry in assay [15] was “inactive”. Also, the outcome in [4] and in [5] was inactive.
Consider `CCCOC(=O)c1ccc(O)cc1`, for which the Potency entry in assay [1], in assay [3], in assay [6], in [7], in assay [8] and in assay [10] was “inactive” each time. The Potency entry in assay [19], in [11], in [12], in [13], in [15] and in [16] was “inactive” in each case. The Potency in [2] is 27.3 µM (active). Further, the outcome in assay [4] and in [5] was inactive.
